Data published in paper PMC5540273 (PLoS ONE, 2017).

What was measured:
Details in all cases: concentration: 1 μM, replicates: in singlicate; n = 1
STK36 = test system: STK36
STK39 = test system: STK39
SYK = test system: SYK
SgK110 = test system: SgK110
TAK1 = test system: T1, TAK1
T1 construct: gene MAP3K7

TAOK1 = test system: TAOK1
TAOK2 = test system: TAOK2
TAOK3 = test system: TAOK3
TBK1 = test system: TBK1
TEC = test system: TEC
TESK1 = test system: TESK1
TGFBR1 = test system: TGFBR1
TGFBR2 = test system: TGFBR2
TIE1 = test system: TIE1
TIE2 = test system: T2, TIE2
T2 construct: gene TEK

TLK1 = test system: TLK1
TLK2 = test system: TLK2
TNIK = test system: TNIK
TNK1 = test system: TNK1
TNK2 = test system: TNK2
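Further: KINOMEscan kinase panel screen.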

Compound | %Inh (STK36) [%] | %Inh (STK39) [%] | %Inh (SYK) [%] | %Inh (SgK110) [%] | %Inh (TAK1) [%] | %Inh (TAOK1) [%] | %Inh (TAOK2) [%] | %Inh (TAOK3) [%] | %Inh (TBK1) [%] | %Inh (TEC) [%] | %Inh (TESK1) [%] | %Inh (TGFBR1) [%] | %Inh (TGFBR2) [%] | %Inh (TIE1) [%] | %Inh (TIE2) [%] | %Inh (TLK1) [%] | %Inh (TLK2) [%] | %Inh (TNIK) [%] | %Inh (TNK1) [%] | %Inh (TNK2) [%]
CCNc1nccc(-c2c(-c3ccc(F)cc3)ncn2C2CCN(C)CC2)n1 | 25 | 0 | 0 | 0 | 0 | 0 | 0 | 0 | 1 | 14 | 0 | 0 | 0 | 100 | 0 | 17 | 0 | 24 | 0 | 0
O=C(Nc1c(F)cccc1F)c1cc(C(=O)c2ccccc2F)c[nH]1 [GSK1326180] | 0 | 0 | 22 | 0 | 0 | 0 | 0 | 0 | 3 | 7 | 10 | 0 | 6 | 0 | 0 | 0 | 0 | 20 | 8 | 8
Cc1ccc(-c2ccc3occ(-c4ccc(S(C)=O)cc4)c3c2)nn1 (stereo not drawn) | 0 | 0 | 5 | 0 | 0 | 0 | 0 | 0 | 47 | 0 | 0 | 0 | 18 | 0 | 15 | 0 | 38 | 0 | 0 | 0
COc1cc(Nc2nccc(N3CCC(NC(=O)Nc4ccc5c(c4)OCO5)C3)n2)cc(OC)c1OC (stereo not drawn) [GSK1379766] | 0 | 9 | 39 | 0 | 0 | 0 | 0 | 0 | 33 | 6 | 22 | 22 | 0 | 42 | 0 | 0 | 0 | 0 | 20 | 9
Cc1cc(-c2c(-c3ccc(F)cc3)ncn2CCCN2CCOCC2)nc(N)n1 [SB-222517] | 18 | 7 | 26 | 40 | 3 | 0 | 38 | 0 | 42 | 0 | 14 | 0 | 0 | 27 | 20 | 0 | 34 | 0 | 26 | 0
COC(=O)Nc1nc2cc(Oc3ccc(NC(=O)Nc4cccc(SC)c4)cc3)ccc2[nH]1.Cl [GW697999] | 8 | 0 | 23 | 0 | 36 | 0 | 0 | 0 | 0 | 5 | 3 | 25 | 0 | 96.5 | 93.2 | 0 | 0 | 0 | 4 | 10
COc1ccc(NC(=O)c2ccoc2)cc1-c1ccc(C(=O)NCC2CC2)cc1 [GW810437] | 0 | 10 | 12 | 36 | 18 | 23 | 24 | 15 | 8 | 0 | 6 | 37 | 0 | 0 | 5 | 2 | 12 | 21 | 16 | 0
Fc1cc(Cl)ccc1Nc1ccnc2cc(-c3ccc(CN4CCSCC4)o3)ccc12 [GW560106] | 0 | 4 | 51 | 0 | 0 | 0 | 0 | 0 | 6 | 0 | 17 | 0 | 71 | 1 | 6 | 0 | 0 | 47 | 87 | 75
Cc1ccc(NC(=O)c2ccnc(N3CCCCC3)c2)cc1-c1ccc(C(=O)NCC2CC2)cc1 [GW775610] | 0 | 15 | 0 | 0 | 0 | 0 | 0 | 0 | 0 | 0 | 1 | 6 | 0 | 0 | 0 | 100 | 0 | 0 | 0 | 0
COc1cccc(NC(=O)NCCNc2ccnc(Nc3ccc(F)cc3)n2)c1 [GSK1379879] | 0 | 1 | 20 | 0 | 0 | 0 | 0 | 0 | 13 | 0 | 40 | 26 | 0 | 1 | 0 | 0 | 0 | 0 | 0 | 9
Fc1cc(Cl)ccc1Nc1ccnc2cc(-c3ccc(CN4CCOCC4)o3)ccc12 [GW560109] | 0 | 10 | 16 | 3 | 0 | 0 | 0 | 0 | 0 | 76 | 13 | 0 | 83 | 13 | 8 | 0 | 0 | 53 | 81 | 82
Cl.Cl.NCC(NC(=O)c1cc(-c2cccnc2)c(-c2ccnc3[nH]ccc23)s1)c1ccccc1 (stereo not drawn) [GSK1323434] | 0 | 64 | 18 | 0 | 45 | 29 | 0 | 0 | 2 | 27 | 19 | 22 | 27 | 19 | 0 | 14 | 0 | 77 | 0 | 16
CN(c1ccc(NC(=O)Nc2cccc(Cl)c2)cc1)c1ccnc(N)n1.Cl [GW830707] | 0 | 0 | 2 | 0 | 19 | 0 | 8 | 0 | 0 | 0 | 4 | 71 | 0 | 86 | 19 | 0 | 5 | 0 | 28 | 3
COc1cccc(-c2nc(-c3ccccc3)[nH]c2-c2ccncc2)c1 [SB-610250] | 30 | 19 | 23 | 20 | 0 | 0 | 0 | 0 | 0 | 4 | 22 | 17 | 5 | 0 | 0 | 0 | 0 | 0 | 0 | 8
CC(C)(C)c1ccc(C(=O)Nc2cn3cc(-n4ccnc4)ccc3n2)cc1 | 10 | 0 | 0 | 15 | 9 | 0 | 0 | 0 | 24 | 0 | 0 | 0 | 0 | 3 | 17 | 4 | 0 | 2 | 0 | 0
NCCC(NC(=O)c1cc(Br)c(-c2ccnc3[nH]ccc23)s1)c1ccccc1.O=C(O)C(F)(F)F.O=C(O)C(F)(F)F (stereo not drawn) [GSK1307810] | 0 | 5 | 18 | 70 | 51 | 48 | 10 | 0 | 5 | 0 | 6 | 3 | 0 | 73 | 0 | 23 | 0 | 52 | 0 | 9
Cc1ccc(Nc2ccnc(Nc3ccc(C)c(F)c3)n2)cc1O.Cl [GW582868] | 7 | 18 | 56 | 0 | 0 | 0 | 0 | 0 | 16 | 7 | 0 | 0 | 83 | 47 | 0 | 0 | 0 | 0 | 0 | 29
COc1cc(Nc2ccnc3cc(-c4ccncc4)ccc23)cc(OC)c1OC.Cl [GW494610] | 9 | 11 | 0 | 0 | 0 | 0 | 0 | 0 | 0 | 5 | 73 | 63 | 59 | 19 | 15 | 0 | 0 | 89 | 40 | 28
CCNC(=O)/C=C/c1n[nH]c2cc(Sc3ccccc3C(=O)NC)ccc12 | 35 | 0 | 20 | 15 | 26 | 0 | 0 | 8 | 13 | 0 | 10 | 5 | 0 | 59 | 20 | 12 | 0 | 57 | 67 | 27
Cl.N#CCc1ccc(Nc2nccc(Nc3ccc(Oc4ccccc4)cc3)n2)cc1 [GW639905] | 0 | 10 | 5 | 6 | 0 | 0 | 7 | 0 | 6 | 75 | 56 | 0 | 8 | 2 | 9 | 0 | 0 | 0 | 59 | 26
COc1ccc(C)c(Nc2ccnc(Nc3ccc(-c4cnc[nH]4)cc3)n2)c1.Cl [GW784041] | 36 | 0 | 16 | 0 | 0 | 0 | 3 | 0 | 49 | 7 | 21 | 39 | 34 | 0 | 36 | 0 | 0 | 9 | 44 | 36
